IMPase Li cell: cell-permeable IMPase inhibitors with lithium potentiation | CHO-M1 cells, IP1 TR-FRET (IP-One), carbachol + lithium | 0.35% of 210,000 active | Potency, µM (titrated, usually from 59.4 µM), usual class: inhibitors; active = well fitted inhibition curve with a large enough effect; inconclusive = small, poorly fitted or top-dose-only effect; inactive = no such curve, though single readings can be large or run the other way;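 note: IP1 builds up when IMPase is blocked and the TR-FRET signal falls; nearly all actives have a fitted effect of over 50% in size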
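CHO cells stably expressing M1 receptor (2000/well, cultured 16–30 h) treated 30 min at 37C with compound plus low lithium. Cytosolic IP1 by TR-FRET (665/620 ratio and 620 channel) after 10 min lysis; AC50 by Hill fit.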
PNC inhibitor: blocks assembly of the perinucleolar compartment | PC3M PTB-GFP, PNC prevalence imaging, 16 h; hits give low values | activity change (PNC), negative = inhibition, % at 10 µM | 3.1% of 140,000 active | AID 2417;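 active = readout at or below -70, meaning at least 70% loss of cells showing the perinucleolar compartment, a nuclear body marking cancer cells; inconclusive = readout between -30 and a set limit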
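PC3M cells stably expressing PTB-GFP, 750–1000 cells/well, treated 16 h at 37 °C with compound (23 nl of library stock), in duplicate. After paraformaldehyde fixation and Hoechst stain, imaged at 20x; PNC prevalence scored by image analysis.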
ALDH1A1 block: ALDH1A1 (human) enzyme inhibition | AID 1030 | 7.3% of 220,000 active | Potency, µM (top dose mostly 75.3 µM), actives largely listed as inhibitors | P00352 | Purified ALDH1A1, NADH fluorescence, propionaldehyde substrate
HPGD inh: blocks human HPGD enzyme activity | P15428 | purified HPGD, NADH fluorescence kinetic, PGE2 substrate | Potency, µM, usual class: inhibitors | 4.3% of 150,000 active
Target sequence (P15428 whole entry, looked up): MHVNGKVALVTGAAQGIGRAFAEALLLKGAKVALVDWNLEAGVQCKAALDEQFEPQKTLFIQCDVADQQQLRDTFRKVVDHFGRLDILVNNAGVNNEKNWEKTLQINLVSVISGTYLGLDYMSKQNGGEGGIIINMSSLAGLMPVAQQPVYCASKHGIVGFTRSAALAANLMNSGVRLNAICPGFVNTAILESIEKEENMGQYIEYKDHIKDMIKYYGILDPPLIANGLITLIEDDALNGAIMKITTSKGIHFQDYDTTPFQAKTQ
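NADH formation kinetics: reaction with 30 uM PGE2 and 1 mM NAD+ (final), 20 nM enzyme, Tris-HCl pH 8 with Tween 20, after 15 min compound preincubation at room temperature. Fluorescence change, last versus first of five reads.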
IMPase cell inh: cell-permeable inhibitors of inositol monophosphatase (IMPase); AID 901; inhibition (IP1 accumulation), % at 46.1 µM; 120,000 tested, under 10 active; P97697; CHO-M1 cells, IP1 accumulation, HTRF TR-FRET ratio; active = well fitted curve in the direction sought with a large enough effect in the signal ratio, not every such curve was filed as active; inconclusive = small, poorly fitted or top-dose-only effect, or a change in a side signal; inactive = no such curve, though single readings can be large or run the other way; the % refers to the signal ratio;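 note: cells stimulated with carbachol in lithium chloride buffer; higher means more IMPase inhibition seen as more IP1 and lower FRET ratio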
Target sequence (P97697 whole entry, looked up): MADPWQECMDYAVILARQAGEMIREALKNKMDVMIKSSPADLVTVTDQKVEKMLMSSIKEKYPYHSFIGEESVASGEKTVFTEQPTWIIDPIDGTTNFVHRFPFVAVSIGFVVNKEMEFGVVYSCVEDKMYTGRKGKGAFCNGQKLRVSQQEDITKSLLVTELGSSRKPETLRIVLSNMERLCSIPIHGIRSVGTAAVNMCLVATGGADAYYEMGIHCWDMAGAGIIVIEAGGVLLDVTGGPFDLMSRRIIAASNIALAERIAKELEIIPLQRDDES
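Carbachol-driven Gq signalling in CHO-M1 cells (2000/well) generates IP1. Compounds that block IMPase raise IP1 and so reduce the FRET signal from Eu-anti-IP1 and d2-IP1 after a 10 min room-temperature lysis.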
Of the large screens only hits and unclear results are named; the others gave an inactive call. Shown are actives, neighbours in structure and some others; about 11% of the full set was active somewhere. Unless noted, calls come from the whole dose curve; as a rule, active = well fitted inhibition curve with a large enough effect (not every such curve was filed as active); inconclusive = small, poorly fitted or top-dose-only effect, or another doubt; inactive = no such curve, though single readings can be large or run the other way.

COc1ccc(C2C(C(C)=O)=C(O)C(=O)N2c2cccnc2)c(OC)c1 (configuration not stated)	IMPase Li cell inconclusive, PNC inhibitor inconclusive, ALDH1A1 block 32µM, HPGD inh inconclusive
Cc1cc(C)cc(N2C(=O)CC(N3CCOCC3)C2=O)c1 (configuration not stated)	PNC inhibitor inconclusive
CN(C)c1ccc(C(CC(=O)c2ccccc2)C2CCCCC2=O)cc1 (configuration not stated)	ALDH1A1 block inconclusive
O=C(OCC(=O)c1cccs1)c1ccc(NC(=O)c2ccco2)cc1	ALDH1A1 block 18µM
Cc1ccc(NC(=S)Nc2cccc3cnccc23)c(C)c1	ALDH1A1 block 17.8µM (no result: PNC inhibitor, HPGD inh, IMPase cell inh)
COc1ccc(NC(=S)NC(NC(=O)c2ccccc2Cl)C(Cl)(Cl)Cl)c([N+](=O)[O-])c1 (configuration not stated)	ALDH1A1 block 8.9µM
CCC(=O)N1c2ccccc2NC2=C(C(=O)CC(C)(C)C2)C1c1cccnc1 (configuration not stated)	none (no result: PNC inhibitor, HPGD inh, IMPase cell inh)
CC(C)(C)NC(=O)C(c1ccncc1)N(C(=O)Cn1nnc(-c2ccc(F)cc2)n1)c1ccccc1 (configuration not stated)	ALDH1A1 block 3.2µM (no result: PNC inhibitor, HPGD inh, IMPase cell inh)
Nc1nc(SCC(=O)NCc2ccccc2)n[nH]1	none
Cc1cc(C)cc(-n2cnc3cc(C(=O)O)ccc32)c1	HPGD inh 16µM
CCOc1ccc(C(=O)NCCC2=CCCCC2)cc1OCC	ALDH1A1 block 25µM (no result: PNC inhibitor, HPGD inh, IMPase cell inh)
Cc1ccc(OCc2nnc(SCC(=O)Nc3cccc4ccccc34)n2-c2ccccc2)cc1	PNC inhibitor -119
O=C(O)[C@H]1C[C@@H](CP(=O)(O)O)CCN1	ALDH1A1 block inconclusive (no result: PNC inhibitor)
Cc1cccc(-c2noc(-c3cc4ccccc4oc3=O)n2)c1	PNC inhibitor -106, ALDH1A1 block inconclusive, HPGD inh inconclusive
CCn1c2ccccc2c2cc(CN3CCN(Cc4ccc(Br)cc4)CC3)ccc21	none (no result: IMPase Li cell, PNC inhibitor, ALDH1A1 block, HPGD inh)
CCN(C(=O)c1ccc2c(Cl)c3c(nc2c1)CCC3)c1cccc(C)c1	ALDH1A1 block inconclusive, HPGD inh 13µM (no result: IMPase cell inh)
C=CCC1C=CC(Oc2ccc(OC)cc2)C(CO)O1 (configuration not stated)	none (no result: IMPase Li cell, PNC inhibitor, HPGD inh, IMPase cell inh)
CCC(C)C(NC(=O)OC(C)(C)C)C(=O)NC(Cc1ccccc1)C(=O)OC (configuration not stated)	PNC inhibitor inconclusive
O=c1oc2ccccc2cc1O	HPGD inh 17.8µM (no result: PNC inhibitor, IMPase cell inh)
CC(C)C(=O)N1CCN(c2ccccc2NC(=O)c2cc([N+](=O)[O-])ccc2N2CCOCC2)CC1	none (no result: PNC inhibitor, HPGD inh, IMPase cell inh)
O=C(Cn1cnc2c(nnn2Cc2ccc(F)cc2)c1=O)NCc1ccc(F)cc1	none (no result: PNC inhibitor, HPGD inh, IMPase cell inh)
O=C1CCCC=C1[C@H](O)CCCCBr	none (no result: IMPase Li cell, PNC inhibitor, HPGD inh, IMPase cell inh)
CCc1nc(SCC(=O)N2CCC(C)CC2)c2c(=O)n(C)c(=O)n(C)c2n1	ALDH1A1 block 11µM
Cc1n[nH]c(=S)n1/N=C/c1ccc(-c2ccccc2[N+](=O)[O-])o1	ALDH1A1 block 14µM, HPGD inh 14µM
CS(=O)(=O)N1CCC2(CCN(C(=O)Nc3cccc(C#N)c3)CC2)CC1	none (no result: PNC inhibitor, IMPase cell inh)
O=C(O)c1cnn(-c2ccccc2)c1-n1cccc1	none
CSc1cccc(NCc2ccc([N+](=O)[O-])cc2)c1	ALDH1A1 block 35.5µM (no result: PNC inhibitor, HPGD inh, IMPase cell inh)
COc1ccc(C2CC(=O)C3=C(C2)Nc2ccccc2N(C(=O)C2CC2)C3c2cccnc2)cc1OC (configuration not stated)	PNC inhibitor inconclusive, ALDH1A1 block 14µM
CNc1ncnc2ccc(-c3ccccc3C)cc12	none (no result: PNC inhibitor, HPGD inh, IMPase cell inh)
Cc1nc2ccccn2c1C(=O)NNS(=O)(=O)c1ccc(Cl)cc1	ALDH1A1 block 8.9µM (no result: IMPase Li cell, PNC inhibitor, HPGD inh, IMPase cell inh)
CN1CCN(c2ncc3nc(-c4cn(C)c5ccccc45)c(=O)n(CCC#N)c3n2)CC1	ALDH1A1 block inconclusive (no result: PNC inhibitor, HPGD inh, IMPase cell inh)
Cc1ccc(S(=O)(=O)N2CCN(C(=O)/C=C/c3ccco3)CC2)cc1	ALDH1A1 block 22µM
O=C(NCc1ccco1)C1CCN(C(=O)c2cc3sccc3n2Cc2ccc(F)cc2)CC1	PNC inhibitor inconclusive, ALDH1A1 block 4.47µM
CCCOC(=O)c1c(NC(=O)c2nc3ncccn3n2)sc(C(=O)OCC)c1C	none (no result: IMPase Li cell, PNC inhibitor, ALDH1A1 block, HPGD inh)
CN(C)CCCN1CCC2(CCC(C(C)(C)C)CC2)CC1	none (no result: PNC inhibitor, IMPase cell inh)
CCOC(=O)c1c(-c2ccc(C)cc2)csc1NC(=O)CCSc1nnc2ccccn12	ALDH1A1 block inconclusive, HPGD inh inconclusive
O=C(NC(=S)NCCc1ccccc1)c1ccccc1	PNC inhibitor inconclusive, ALDH1A1 block 15.8µM

Assay outcomes deposited in PubChem BioAssay by National Center for Advancing Translational Sciences (NCATS).
